Hits are enriched below; roughly 2.8% of the tested compounds scored in any of these assays.
Wee1 degr inh – blocks degradation of human Wee1 kinase. hit rate 1.2% among 220,000. AID 1321. HeLa Luc-Wee1K328M stability, luciferase luminescence; 100% = proteasome inhibitor MG132 effect. P30291. reporter increase, % at 5 µM;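 active = activation above the mean of all tested compounds plus 3 SD, set per screening run, cut at about 8.8% in these data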;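 note: cells exposed to compound for 20 h before luminescence read; 0% = DMSO alone and 100% = MG132 at 30 µM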
EP2 modulator – modulates human prostaglandin E2 receptor EP2 signaling; P43116; EP2-expressing cells, cAMP HTRF FRET, PGE2 co-stimulation; induction, % at 25 µM; hit rate 0.83% among 260,000; AID 940;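 active = compounds whose cAMP rise, as percent of the full-agonist control response, exceeds 60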;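 note: rat C6 glioma line stably carrying human EP2 under a CMV promoter; the protocol text gives 20 µM as final concentration; 100% = response of wells given 1 µM PGE2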
Target sequence (P43116 whole entry, looked up): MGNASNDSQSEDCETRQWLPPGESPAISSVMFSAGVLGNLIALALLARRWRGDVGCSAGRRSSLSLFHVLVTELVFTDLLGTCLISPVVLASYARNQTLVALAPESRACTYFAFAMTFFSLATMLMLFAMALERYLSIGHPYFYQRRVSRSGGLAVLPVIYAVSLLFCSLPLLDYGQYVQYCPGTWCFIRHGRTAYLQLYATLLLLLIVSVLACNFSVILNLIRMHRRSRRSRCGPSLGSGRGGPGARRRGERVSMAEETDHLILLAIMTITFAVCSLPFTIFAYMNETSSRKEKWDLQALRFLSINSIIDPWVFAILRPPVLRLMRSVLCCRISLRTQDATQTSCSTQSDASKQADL
HSV augment – HSV replication enhancement; HSV replication augmentation in cells, fold increase; maximum fold increase; hit rate 0.005% among 220,000; AID 1956; in the data active = maximum fold increase above about 1.5; tested in PC3 cells
PGE2 EP2 inh – EP2 receptor (human) inhibition; P43116; C6 glioma cells expressing human EP2, cAMP TR-FRET; cells stimulated with saturating PGE2; inhibition, % at 25 µM; hit rate 0.52% among 260,000;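 active = percent inhibition above 40 after rounding to a whole number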;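 note: rat C6 glioma host cells with rolipram phosphodiesterase inhibitor present; the protocol text gives 20 µM as final concentration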
Furin inhibitor – human furin inhibition; P09958; purified furin, fluorogenic substrate cleavage; inhibition, % at 20 µM or 30 µM; hit rate 0.061% among 220,000; AID 463115; in the data active = inhibition above about 25%
p47phox inh – p47phox (human) inhibition; P14598; p47phox/p22phox peptide binding, fluorescence polarization, 2 h; inhibition, % at 24.7 µM; hit rate 0.53% among 220,000; AID 1274;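 active = inhibition above about 30%, limit read from the data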;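 note: 0% = p47phox with labelled peptide and 100% = labelled peptide alone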
The depositor's hits bear a star.

For Cc1cc(-c2nc(-c3ccc(C(C)(C)C)cc3)no2)no1 the results were Wee1 degr inh 0, EP2 modulator -5, HSV augment inactive, PGE2 EP2 inh 6, Furin inhibitor -12 and p47phox inh -16.
Screening Nc1ccnn1Cc1ccccc1 returned EP2 modulator 15 and PGE2 EP2 inh 10.
Screening O=C(NCCNc1nccc(C(F)(F)F)n1)c1cccs1 returned Wee1 degr inh 9.2*, EP2 modulator -27, HSV augment inactive, PGE2 EP2 inh 3, Furin inhibitor -30 and p47phox inh -5.
Screening CC(=O)c1cccc(NC(=O)c2oc3ccccc3c2C)c1 returned EP2 modulator 5 and PGE2 EP2 inh 18.
COc1cc(/C=C2\SC(=O)N(CCN)C2=O)ccc1OS(=O)(=O)c1cc(C)ccc1C was read as Wee1 degr inh -3, EP2 modulator -71, HSV augment inactive, PGE2 EP2 inh 14, Furin inhibitor -2 and p47phox inh 72*.
Screening CC(C1CC1)N(Cc1ccccc1)C(=S)Nc1ccccc1 (centres undefined) returned Wee1 degr inh 9.6*, EP2 modulator 12, HSV augment inactive, PGE2 EP2 inh 5, Furin inhibitor -10 and p47phox inh -8.
For Cc1ccc(C(=O)N2CCCC2)cc1Br the results were Wee1 degr inh 1, EP2 modulator -1, HSV augment inactive, PGE2 EP2 inh 12, Furin inhibitor -20 and p47phox inh 92*.
COC(=O)c1[nH]c2ccc(C)cc2c1NS(=O)(=O)c1ccc(F)c(C)c1 was read as Wee1 degr inh -1, EP2 modulator 63*, Furin inhibitor -4 and p47phox inh -5.
`CCN(Cc1ccccc1)C(c1ccc(C)cc1)c1nnnn1C(C)(C)C` (centres undefined) gave Wee1 degr inh 0, EP2 modulator 61*, HSV augment inactive, PGE2 EP2 inh 10, Furin inhibitor -5 and p47phox inh -1.
`CC1CCN(C(=O)CSc2nnc(-c3ccncc3)n2CCCN(C)C)CC1` gave EP2 modulator -15 and PGE2 EP2 inh 27.
For O=C(NNC(=S)Nc1ccccc1)Nc1ccccc1 the results were Wee1 degr inh 8, EP2 modulator -12, HSV augment inactive, PGE2 EP2 inh 15, Furin inhibitor -15 and p47phox inh -10.
For Oc1ccccc1N1CCN(C(=S)NCCc2ccccc2)CC1 the results were Wee1 degr inh -2, EP2 modulator -19, HSV augment inactive, PGE2 EP2 inh 6, Furin inhibitor -24 and p47phox inh 47*.
For COC(=O)C(CC(=O)c1ccc(Cl)cc1)c1ccc(C(C)C)cc1 (centres undefined) the results were Wee1 degr inh -3, EP2 modulator -25, HSV augment inactive, PGE2 EP2 inh 8, Furin inhibitor -30 and p47phox inh 32*.
`Cc1c(NC(=O)c2cccs2)c(=O)n(-c2ccccc2)n1C` gave Wee1 degr inh -2, EP2 modulator 8, HSV augment inactive, PGE2 EP2 inh 6, Furin inhibitor -22 and p47phox inh -2.
For CN(C)c1ccc(NC(=O)c2ccc([N+](=O)[O-])o2)cc1 the results were EP2 modulator -104 and PGE2 EP2 inh 25.
`COc1cccc2cc(-c3nc(-c4cccs4)cs3)c(=O)oc12` gave Wee1 degr inh -2, EP2 modulator 53, HSV augment inactive, PGE2 EP2 inh 19, Furin inhibitor -7 and p47phox inh -35.
Cc1cc2cc(CN(Cc3ccc4c(c3)OCO4)Cc3nnnn3C3CCCC3)c(=O)[nH]c2cc1C was read as Wee1 degr inh 0, EP2 modulator 64*, HSV augment inactive, PGE2 EP2 inh 2, Furin inhibitor -47 and p47phox inh -13.
Screening O=C(CCCc1ccccc1)Nc1cccc2c1CCCC2 returned Wee1 degr inh 11*, EP2 modulator -19, HSV augment inactive, PGE2 EP2 inh 9, Furin inhibitor -19 and p47phox inh -9.
Screening O=C(O)CC[C@@H](C(=O)O)N1C(=O)[C@@H]2[C@@H]3CC[C@@H](C3)[C@@H]2C1=O returned EP2 modulator 27 and PGE2 EP2 inh 8.

Screens (PubChem)
